Source: PubChem BioAssay (several laboratories)
Rows were chosen to be rich in hits. Some 3.2% of all compounds tested hit in one or more screens of this group.
TcdB GH inh – inhibitors of Clostridioides difficile toxin B glycohydrolase. TcdB glycohydrolase enzymatic assay, plate reader. P18177. inhibition, % at 9.99 µM. actives 0.24% (n = 350,000); in the data active = inhibition above about 10%
Y pestis TopoI – Y. pestis Topo-I inhibition via cleavage products | Y. pestis Topo-I cleavage product accumulation, plate reader | activity, % at 10 µM | actives 0.064% (n = 360,000) | AID 504884; in the data active = activity above about 50%, passing the limit was not always enough
PrPC surface inh – cell surface PrPC inhibition, primary TR-FRET screen | AID 720596 | inhibition, % at 13.8 µM | P04156 | TR-FRET read-out | actives 0.43% (n = 370,000); in the data active = inhibition above about 24%; note: 0% = median of the test wells and 100% = reference compound wells
GDH-TPI counter-1 – inhibits GDH-TPI coupling enzymes, artifact for Mtb FBA screen | GDH-TPI coupled enzyme counterscreen, NADH absorbance | AID 588335 | actives 1.2% (n = 360,000) | inhibition, % at 4.8 µM; in the data active = inhibition above about 30%;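 note: 0% = DMSO wells and 100% = wells lacking the enzyme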
FBA Mtb inh – Mtb fructose-bisphosphate aldolase inhibition; P9WQA3; purified M. tuberculosis FBA, fluorescence read-out; inhibition, % at 1 µM; actives 2.3% (n = 360,000); AID 588726;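 note: 0% = vehicle and 100% = reference inhibitor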
Target sequence (P9WQA3 whole entry, looked up): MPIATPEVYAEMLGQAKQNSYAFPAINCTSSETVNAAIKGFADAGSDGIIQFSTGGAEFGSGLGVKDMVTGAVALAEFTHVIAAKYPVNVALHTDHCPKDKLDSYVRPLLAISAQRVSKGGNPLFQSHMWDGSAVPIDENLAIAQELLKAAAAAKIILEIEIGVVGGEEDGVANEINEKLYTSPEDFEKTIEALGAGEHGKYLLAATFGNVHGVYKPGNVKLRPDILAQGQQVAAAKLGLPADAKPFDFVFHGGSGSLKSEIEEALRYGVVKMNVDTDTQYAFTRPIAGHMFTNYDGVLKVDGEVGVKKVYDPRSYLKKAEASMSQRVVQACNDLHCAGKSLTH
Mtb FBA confirm – Mtb FBA inhibition, confirmed; shares compounds with FBA Mtb inh; purified M. tuberculosis FBA, fluorescence read-out; inhibition, % at 1 µM; actives 78% (n = 5,600); AID 651616;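 note: 0% = vehicle wells and 100% = reference inhibitor wells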
GDH-TPI counter-2 – GDH-TPI inhibition counter-screen for FBA inhibitors; shares compounds with FBA Mtb inh; GDH-TPI coupled enzyme counterscreen, fluorescence; inhibition, % at 1 µM; actives 81% (n = 5,600); in the data active = inhibition above about 10%
Active calls of the source: *. Cut-off read from the data, not from the text of the source, unless noted: active = inhibition above about 27%; inactive = the rest.

`CC(C)c1c(C(=O)N/N=C/c2ccco2)nnn1-c1nonc1N` gave TcdB GH inh -0.7, Y pestis TopoI -1.7, PrPC surface inh -8.9, GDH-TPI counter-1 14.9 and FBA Mtb inh -1.0.
For COc1ccc(Cn2c(N)c(C(=O)NCc3ccco3)c3nc4ccccc4nc32)cc1 the results were Y pestis TopoI 32.2, PrPC surface inh -0.7, GDH-TPI counter-1 5.8, FBA Mtb inh 61.4*, Mtb FBA confirm 190.1* and GDH-TPI counter-2 158.1*.
For O=S1(=O)CC/C(=N/Nc2ccc(C(F)(F)F)cn2)c2cc(F)ccc21 the results were TcdB GH inh 1.5, Y pestis TopoI 4.2, PrPC surface inh 2.5, GDH-TPI counter-1 13.5 and FBA Mtb inh 0.0.
Screening CCN(CC)CCn1c2ccccc2c2nc3ccccc3nc21 returned TcdB GH inh 1.2, Y pestis TopoI -7.0, PrPC surface inh 3.3, GDH-TPI counter-1 18.6 and FBA Mtb inh 0.8.
Screening CCCCN(C(=O)c1cccc(S(=O)(=O)N2CCOCC2)c1)c1c(N)n(CCC)c(=O)[nH]c1=O returned TcdB GH inh 0.7, Y pestis TopoI 10.1, PrPC surface inh -0.6, GDH-TPI counter-1 4.0 and FBA Mtb inh -0.3.
`O=C(Cc1ccc(Cl)cc1)Nc1ccc2c(c1)C(=O)NC2=O` gave TcdB GH inh 0.4, Y pestis TopoI -6.9, PrPC surface inh 12.3, GDH-TPI counter-1 5.2, FBA Mtb inh 59.8*, Mtb FBA confirm 51.2* and GDH-TPI counter-2 35.1*.
COc1ccc(-c2cc(C(=O)N3CCN(c4ncccn4)CC3)c3ccccc3n2)cc1 was read as TcdB GH inh 0.5, Y pestis TopoI 19.6, PrPC surface inh -0.6, GDH-TPI counter-1 16.8, FBA Mtb inh 31.5*, Mtb FBA confirm 149.2* and GDH-TPI counter-2 122.5*.
Screening COc1ccc2c3c([nH]c2c1)[C@@H](CO)N(Cc1ccccc1F)CC31CCN(C(=O)C2CC2)CC1 returned TcdB GH inh -0.9.
Screening C[C@H]1CCCCO[C@@H](CN(C)CC2CCCCC2)[C@@H](C)CN([C@@H](C)CO)C(=O)c2cc(NS(C)(=O)=O)ccc2O1 returned TcdB GH inh -1.0.
For COc1cccc(S(=O)(=O)Nc2ccc3c(c2)[C@@H]2C[C@@H](CC(=O)O)O[C@H](CO)[C@@H]2O3)c1 the results were TcdB GH inh 0.0.
Screening COc1cccc(C(=O)Nc2ccc3c(c2)OC[C@H](C)N(C(=O)C2CCCC2)C[C@@H](C)[C@H](OC)CN(C)C3=O)c1 returned TcdB GH inh 0.6.
O=C(O)CCNc1ccc(NCCC(=O)O)c2c1C(=O)c1ccccc1C2=O was read as TcdB GH inh -43.1, Y pestis TopoI -8.2, PrPC surface inh -127.0, GDH-TPI counter-1 23.5, FBA Mtb inh 90.1*, Mtb FBA confirm 4.2 and GDH-TPI counter-2 2.7.
`CCNC(=O)Nc1ccc2c(c1)C(=O)N(C)[C@H]1CC[C@H](CC(=O)Nc3ccccc3Cl)O[C@@H]1CO2` gave TcdB GH inh 0.2.
CCOc1ccc(-c2cc(C(=O)N3CCC4(CC3)OCCO4)c3ccccc3n2)cc1 was read as TcdB GH inh 1.0, Y pestis TopoI -3.3, PrPC surface inh -1.2, GDH-TPI counter-1 2.6 and FBA Mtb inh 11.1.
Cn1ccc2c(-c3ccc(C(F)(F)F)cc3)cc3c(c21)C1CCC3O1 (configuration not stated) was read as TcdB GH inh 2.0, PrPC surface inh 1.6, FBA Mtb inh 92.9*, Mtb FBA confirm 98.3* and GDH-TPI counter-2 69.0*.
Cc1cc(N2CCOCC2)nc2ccc(NC(=O)CCC(=O)N3CCCC(C)C3)cc12 (configuration not stated) was read as Y pestis TopoI 6.5, PrPC surface inh -1.2, GDH-TPI counter-1 14.7, FBA Mtb inh 53.8*, Mtb FBA confirm 113.9* and GDH-TPI counter-2 84.1*.
C[C@H]1CN([C@@H](C)CO)C(=O)c2cccc(NC(=O)CCCCCC(=O)Nc3ccccc3N)c2O[C@@H]1CN(C)C was read as TcdB GH inh -2.4.
Cc1noc(C)c1S(=O)(=O)Nc1ccc2c(c1)C(=O)N([C@@H](C)CO)C[C@H](C)[C@H](CN(C)S(=O)(=O)c1ccc(Cl)cc1)O2 was read as TcdB GH inh 1.0.
`Fc1cccc(-c2cc3nc(-c4ccccc4)cc(N4CCC5(CC4)OCCO5)n3n2)c1` gave Y pestis TopoI 4.2, PrPC surface inh 1.7, GDH-TPI counter-1 7.1, FBA Mtb inh 52.7*, Mtb FBA confirm -1.6 and GDH-TPI counter-2 -5.5.
C[C@@H]1CN([C@@H](C)CO)C(=O)c2cc(NS(=O)(=O)c3ccccc3)ccc2O[C@@H](C)CCCCO[C@@H]1CN(C)Cc1ccc2c(c1)OCO2 was read as TcdB GH inh 0.4.
For O=C(COc1ccc(Br)cc1Cl)NC1CCN(Cc2ccccc2)CC1 the results were TcdB GH inh 1.0, Y pestis TopoI 22.7, PrPC surface inh -7.3, GDH-TPI counter-1 2.8 and FBA Mtb inh -0.9.
For CCN(CC)CCN1C(=O)c2ccccc2NC1c1ccc(C)cc1 (configuration not stated) the results were Y pestis TopoI -8.6, PrPC surface inh -5.2, GDH-TPI counter-1 9.9, FBA Mtb inh 78.8*, Mtb FBA confirm 63.3* and GDH-TPI counter-2 38.5*.
For COc1ccc(-c2nc3ccc(N4CCN(C)CC4)cc3c(=O)[nH]2)cc1 the results were TcdB GH inh -1.0, Y pestis TopoI 3.7, PrPC surface inh -2.2, GDH-TPI counter-1 18.3, FBA Mtb inh 32.4*, Mtb FBA confirm 3.2 and GDH-TPI counter-2 2.8.
CC(C)=CCC/C(C)=C/CC/C(C)=C/COc1ccc2ccc(=O)oc2c1 was read as TcdB GH inh -0.2, Y pestis TopoI 15.4, PrPC surface inh 0.6, GDH-TPI counter-1 1.7, FBA Mtb inh 30.3*, Mtb FBA confirm -6.8 and GDH-TPI counter-2 -7.7.
O=S(=O)(O)c1cc(O)c2cc(Nc3ccccc3)ccc2c1 was read as TcdB GH inh -0.6, Y pestis TopoI -26.8, PrPC surface inh -7.0, GDH-TPI counter-1 17.0, FBA Mtb inh 47.7*, Mtb FBA confirm 90.9* and GDH-TPI counter-2 97.6*.
`O=C(C1CCN(c2ccc(N3CCOCC3)nn2)CC1)N1CCN(c2ccc(F)cc2)CC1` gave Y pestis TopoI 6.2, GDH-TPI counter-1 9.8, FBA Mtb inh 33.5*, Mtb FBA confirm 39.1* and GDH-TPI counter-2 31.8*.
COc1ccc(C(=O)Oc2ccc3ccc(=O)oc3c2)cc1OC was read as TcdB GH inh -5.4, Y pestis TopoI 3.1, PrPC surface inh 3.3, GDH-TPI counter-1 6.8, FBA Mtb inh 41.5*, Mtb FBA confirm 146.7* and GDH-TPI counter-2 106.5*.
For COc1cccc2c(=O)c(C(=O)NCc3cccs3)c[nH]c12 the results were Y pestis TopoI -4.5, PrPC surface inh 22.5, GDH-TPI counter-1 12.2, FBA Mtb inh 34.2*, Mtb FBA confirm 32.3* and GDH-TPI counter-2 26.0*.
